# ± gives the standard deviation.
# T1: HaloTag-ATRX ADD domain (163-292)
# T1 chain: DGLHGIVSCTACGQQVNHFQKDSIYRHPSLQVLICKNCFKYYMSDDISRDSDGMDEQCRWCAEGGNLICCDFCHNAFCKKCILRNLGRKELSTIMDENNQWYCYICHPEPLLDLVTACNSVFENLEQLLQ
# Legend:
# Assay in all cases: peptide microarray binding signal (635 nm), min-max normalized on array (fraction of array maximum); higher = stronger binding
# [1] = biological target: T1, HaloTag-ATRX ADD domain (163-292)
# Outline: (§1)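 Within each library, mean intensities of triplicate spots were min-max scaled to give the binding signal. The spots were histone 13-mer peptide–cellulose conjugates on nitrocellulose with a Cy3 tracer, blocked overnight at 4°C. They were then probed for 1 h at 4°C using biotin-labelled HaloTag reader fusions (10 nM to 1 μM) with streptavidin-Alexa Fluor 647 or rabbit histone antibodies (1:10,000 to 1:2,000) with anti-rabbit Alexa 647, and scanned at 635 nm for signal and 532 nm for misprints on an Axon GenePix 4000B.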
# [2] = biological target: HaloTag-ING2 PHD (mouse Ing2 200-280)
# Outline: as §1
# [3] = biological target: anti-H3K4me3 antibody ab8580
# Outline: as §1
# [4] = biological target: anti-H3K9me3 antibody ab8898
# Outline: as §1
# [5] = peptide region: H3 11-23, peptide modifications: H3R17cit H3K18me3, binder concentration: 1:2,000 dilution
# [6] = peptide region: H3 11-23, peptide modifications: H3R17cit H3K18me3, binder concentration: 1:10,000 dilution
# [7] = peptide region: H3 20-32, binder concentration: 1:2,000 dilution
# [8] = peptide region: H3 20-32, binder concentration: 1:10,000 dilution
# [9] = peptide region: H3 11-23, peptide modifications: H3R17cit H3K18me1, binder concentration: 1:2,000 dilution
# [10] = peptide region: H3 11-23, peptide modifications: H3R17cit H3K18me1, binder concentration: 1:10,000 dilution
# [11] = peptide region: H3 11-23, peptide modifications: H3R17me1 H3K18ac, binder concentration: 1:2,000 dilution
# [12] = peptide region: H3 11-23, peptide modifications: H3R17me1 H3K18ac, binder concentration: 1:10,000 dilution
# [13] = peptide region: H3 11-23, peptide modifications: H3R17me2s H3K18me2, binder concentration: 1:2,000 dilution
# [14] = peptide region: H3 11-23, peptide modifications: H3R17me2s H3K18me2, binder concentration: 1:10,000 dilution
# [15] = peptide region: H3 11-23, peptide modifications: H3R17me1 H3K18me2, binder concentration: 1:2,000 dilution
# [16] = peptide region: H3 11-23, peptide modifications: H3R17me1 H3K18me2, binder concentration: 1:10,000 dilution
# [17] = peptide region: H3 11-23, peptide modifications: H3R17cit, binder concentration: 1:2,000 dilution
# [18] = peptide region: H3 11-23, peptide modifications: H3R17cit, binder concentration: 1:10,000 dilution
# [19] = peptide region: H3 11-23, peptide modifications: H3R17cit H3K18me2, binder concentration: 1:2,000 dilution
# [20] = peptide region: H3 11-23, peptide modifications: H3R17cit H3K18me2, binder concentration: 1:10,000 dilution
# [21] = peptide region: H3 11-23, peptide modifications: H3R17me1, binder concentration: 1:2,000 dilution
# [22] = peptide region: H3 11-23, peptide modifications: H3R17me1, binder concentration: 1:10,000 dilution
# [23] = peptide region: H3 11-23, peptide modifications: H3R17me2a H3K18ac, binder concentration: 1:2,000 dilution
# [24] = peptide region: H3 11-23, peptide modifications: H3R17me2a H3K18ac, binder concentration: 1:10,000 dilution
binder,measurement,setting,value
TGGKAPRKQLATK [H3 11-23 T G G K A P Rcit Kme3 Q L A T K],peptide microarray binding signal,"[1]; peptide region: H3 11-23, peptide modifications: H3R17cit H3K18me3, binder concentration: 50 nM",0.00592 ± 0.00019
same,peptide microarray binding signal,"[1]; peptide region: H3 11-23, peptide modifications: H3R17cit H3K18me3, binder concentration: 500 nM",0.012 ± 0.00018
same,peptide microarray binding signal,"[2]; peptide region: H3 11-23, peptide modifications: H3R17cit H3K18me3, binder concentration: 10 nM",0.0112 ± 0.0014
same,peptide microarray binding signal,"[2]; peptide region: H3 11-23, peptide modifications: H3R17cit H3K18me3, binder concentration: 100 nM",0.0317 ± 0.0063
same,peptide microarray binding signal,[3]; [5],0.728 ± 0.052
same,peptide microarray binding signal,[3]; [6],0.45 ± 0.036
same,peptide microarray binding signal,[4]; [5],0.0249 ± 0.0032
same,peptide microarray binding signal,[4]; [6],0.0125 ± 0.0016
LATKAARKSAPAT [H3 20-32 L A T K A A R K S A P A T],peptide microarray binding signal,"[1]; peptide region: H3 20-32, binder concentration: 50 nM",0.00505 ± 0.00047
same,peptide microarray binding signal,"[1]; peptide region: H3 20-32, binder concentration: 500 nM",0.00533 ± 9e-05
same,peptide microarray binding signal,"[2]; peptide region: H3 20-32, binder concentration: 10 nM",0.00806 ± 9.3e-05
same,peptide microarray binding signal,"[2]; peptide region: H3 20-32, binder concentration: 100 nM",0.0106 ± 0.00016
same,peptide microarray binding signal,[3]; [7],0.00249 ± 7e-05
same,peptide microarray binding signal,[3]; [8],0.00262 ± 4e-05
same,peptide microarray binding signal,[4]; [7],0.000982 ± 2.1e-05
same,peptide microarray binding signal,[4]; [8],0.00167
TGGKAPRKQLATK [H3 11-23 T G G K A P Rcit Kme Q L A T K],peptide microarray binding signal,"[1]; peptide region: H3 11-23, peptide modifications: H3R17cit H3K18me1, binder concentration: 50 nM",0.00524 ± 6.5e-05
same,peptide microarray binding signal,"[1]; peptide region: H3 11-23, peptide modifications: H3R17cit H3K18me1, binder concentration: 500 nM",0.009239 ± 4.5e-05
same,peptide microarray binding signal,"[2]; peptide region: H3 11-23, peptide modifications: H3R17cit H3K18me1, binder concentration: 10 nM",0.00382 ± 0.00016
same,peptide microarray binding signal,"[2]; peptide region: H3 11-23, peptide modifications: H3R17cit H3K18me1, binder concentration: 100 nM",0.014 ± 0.0031
same,peptide microarray binding signal,[3]; [9],0.00383 ± 0.00052
same,peptide microarray binding signal,[3]; [10],0.0028 ± 0.00018
same,peptide microarray binding signal,[4]; [9],0.000846 ± 5.8e-05
same,peptide microarray binding signal,[4]; [10],0.000807
TGGKAPRKQLATK [H3 11-23 T G G K A P Rme Kac Q L A T K],peptide microarray binding signal,"[1]; peptide region: H3 11-23, peptide modifications: H3R17me1 H3K18ac, binder concentration: 50 nM",0.00715 ± 0.00026
same,peptide microarray binding signal,"[1]; peptide region: H3 11-23, peptide modifications: H3R17me1 H3K18ac, binder concentration: 500 nM",0.0141 ± 0.00063
same,peptide microarray binding signal,"[2]; peptide region: H3 11-23, peptide modifications: H3R17me1 H3K18ac, binder concentration: 10 nM",0.00931 ± 0.0014
same,peptide microarray binding signal,"[2]; peptide region: H3 11-23, peptide modifications: H3R17me1 H3K18ac, binder concentration: 100 nM",0.0197 ± 0.0049
same,peptide microarray binding signal,[3]; [11],0.00513 ± 0.00068
same,peptide microarray binding signal,[3]; [12],0.0149 ± 0.004
same,peptide microarray binding signal,[4]; [11],0.001208 ± 9.1e-06
same,peptide microarray binding signal,[4]; [12],0.00121 ± 3.2e-05
TGGKAPRKQLATK [H3 11-23 T G G K A P Rme2s Kme2 Q L A T K],peptide microarray binding signal,"[1]; peptide region: H3 11-23, peptide modifications: H3R17me2s H3K18me2, binder concentration: 50 nM",0.00549 ± 0.0002
same,peptide microarray binding signal,"[1]; peptide region: H3 11-23, peptide modifications: H3R17me2s H3K18me2, binder concentration: 500 nM",0.0107 ± 0.00094
same,peptide microarray binding signal,"[2]; peptide region: H3 11-23, peptide modifications: H3R17me2s H3K18me2, binder concentration: 10 nM",0.0163 ± 0.0016
same,peptide microarray binding signal,"[2]; peptide region: H3 11-23, peptide modifications: H3R17me2s H3K18me2, binder concentration: 100 nM",0.0188 ± 0.0013
same,peptide microarray binding signal,[3]; [13],0.02 ± 0.0013
same,peptide microarray binding signal,[3]; [14],0.0106 ± 0.0017
same,peptide microarray binding signal,[4]; [13],0.00296 ± 0.00028
same,peptide microarray binding signal,[4]; [14],0.00259 ± 6.1e-05
TGGKAPRKQLATK [H3 11-23 T G G K A P Rme Kme2 Q L A T K],peptide microarray binding signal,"[1]; peptide region: H3 11-23, peptide modifications: H3R17me1 H3K18me2, binder concentration: 50 nM",0.00837 ± 0.00068
same,peptide microarray binding signal,"[1]; peptide region: H3 11-23, peptide modifications: H3R17me1 H3K18me2, binder concentration: 500 nM",0.0122 ± 0.0013
same,peptide microarray binding signal,"[2]; peptide region: H3 11-23, peptide modifications: H3R17me1 H3K18me2, binder concentration: 10 nM",0.0167 ± 0.002
same,peptide microarray binding signal,"[2]; peptide region: H3 11-23, peptide modifications: H3R17me1 H3K18me2, binder concentration: 100 nM",0.0345 ± 0.0088
same,peptide microarray binding signal,[3]; [15],0.0126 ± 0.0083
same,peptide microarray binding signal,[3]; [16],0.0135 ± 0.01
same,peptide microarray binding signal,[4]; [15],0.00181 ± 0.00018
same,peptide microarray binding signal,[4]; [16],0.001557 ± 1.5e-05
TGGKAPRKQLATK [H3 11-23 T G G K A P Rcit K Q L A T K],peptide microarray binding signal,"[1]; peptide region: H3 11-23, peptide modifications: H3R17cit, binder concentration: 50 nM",0.00364 ± 6.7e-05
same,peptide microarray binding signal,"[1]; peptide region: H3 11-23, peptide modifications: H3R17cit, binder concentration: 500 nM",0.0192 ± 0.00046
same,peptide microarray binding signal,"[2]; peptide region: H3 11-23, peptide modifications: H3R17cit, binder concentration: 10 nM",0.00794 ± 0.00039
same,peptide microarray binding signal,"[2]; peptide region: H3 11-23, peptide modifications: H3R17cit, binder concentration: 100 nM",0.0168 ± 0.0043
same,peptide microarray binding signal,[3]; [17],0.000302 ± 4.1e-05
same,peptide microarray binding signal,[3]; [18],0.00148 ± 0.00015
same,peptide microarray binding signal,[4]; [17],0.00122 ± 4.2e-05
same,peptide microarray binding signal,[4]; [18],0.0015 ± 6.7e-05
TGGKAPRKQLATK [H3 11-23 T G G K A P Rcit Kme2 Q L A T K],peptide microarray binding signal,"[1]; peptide region: H3 11-23, peptide modifications: H3R17cit H3K18me2, binder concentration: 50 nM",0.00542 ± 6.7e-05
same,peptide microarray binding signal,"[1]; peptide region: H3 11-23, peptide modifications: H3R17cit H3K18me2, binder concentration: 500 nM",0.0117 ± 0.00022
same,peptide microarray binding signal,"[2]; peptide region: H3 11-23, peptide modifications: H3R17cit H3K18me2, binder concentration: 10 nM",0.00806 ± 0.00083
same,peptide microarray binding signal,"[2]; peptide region: H3 11-23, peptide modifications: H3R17cit H3K18me2, binder concentration: 100 nM",0.0217 ± 0.0032
same,peptide microarray binding signal,[3]; [19],0.0091 ± 0.0018
same,peptide microarray binding signal,[3]; [20],0.00548 ± 0.00043
same,peptide microarray binding signal,[4]; [19],0.000921 ± 7.2e-05
same,peptide microarray binding signal,[4]; [20],0.000865 ± 2.4e-05
TGGKAPRKQLATK [H3 11-23 T G G K A P Rme K Q L A T K],peptide microarray binding signal,"[1]; peptide region: H3 11-23, peptide modifications: H3R17me1, binder concentration: 50 nM",0.0101 ± 0.00079
same,peptide microarray binding signal,"[1]; peptide region: H3 11-23, peptide modifications: H3R17me1, binder concentration: 500 nM",0.0274 ± 0.0035
same,peptide microarray binding signal,"[2]; peptide region: H3 11-23, peptide modifications: H3R17me1, binder concentration: 10 nM",0.00877 ± 0.0015
same,peptide microarray binding signal,"[2]; peptide region: H3 11-23, peptide modifications: H3R17me1, binder concentration: 100 nM",0.0348 ± 0.0049
same,peptide microarray binding signal,[3]; [21],0.00176 ± 7.5e-05
same,peptide microarray binding signal,[3]; [22],0.00103 ± 2.1e-05
same,peptide microarray binding signal,[4]; [21],0.00326 ± 7.1e-05
same,peptide microarray binding signal,[4]; [22],0.00265 ± 0.00014
TGGKAPRKQLATK [H3 11-23 T G G K A P Rme2a Kac Q L A T K],peptide microarray binding signal,"[1]; peptide region: H3 11-23, peptide modifications: H3R17me2a H3K18ac, binder concentration: 50 nM",0.00671 ± 0.00026
same,peptide microarray binding signal,"[1]; peptide region: H3 11-23, peptide modifications: H3R17me2a H3K18ac, binder concentration: 500 nM",0.0144 ± 0.001
same,peptide microarray binding signal,"[2]; peptide region: H3 11-23, peptide modifications: H3R17me2a H3K18ac, binder concentration: 10 nM",0.00967 ± 0.00055
same,peptide microarray binding signal,"[2]; peptide region: H3 11-23, peptide modifications: H3R17me2a H3K18ac, binder concentration: 100 nM",0.0188 ± 0.0034
same,peptide microarray binding signal,[3]; [23],0.00549 ± 0.00049
same,peptide microarray binding signal,[3]; [24],0.0302 ± 0.033
same,peptide microarray binding signal,[4]; [23],0.00273 ± 0.00027
same,peptide microarray binding signal,[4]; [24],0.00427 ± 0.0013

# From the supplement of paper PMC4022240
